# Results: the supplement of paper PMC8728848
# This is one part of a sample in which the strongest signals are shown more often than they occur.
# B1: CTLY 1 (Homo sapiens), Q6ZS10 (protein)
# chain: AITCPEGWLPFEGKCYYFSPSTKSWDEARMFCQENYSHLVIINSFAEHNFVAKAHGSPRVYWLGLNDRAQEGDWRWLDGSPVTLSFWEPEEPNNIHDEDCATMNKGGTWNDLSCYKTTYWICERKGLNDIFEAQKIEWHE
# Key:
# Assay in all cases: glycan array binding signal (z-score within array); higher = stronger binding
# Conditions in all cases: glycan notation: IUPAC condensed, linker removed
# [1] = target: Man(a1-2)Man(a1-6)[Man(a1-3)]Man(a1-6)[Man(a1-2)Man(a1-2)Man(a1-3)]Man(b1-4)GlcNAc(b1-4)GlcNAc
# Outline: (§1)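 Columns mapping to the same glycan were averaged after glycan names were converted to IUPAC-condensed notation. The data come from 3228 arrays in the Consortium for Functional Glycomics database, limited to those with an available protein sequence. Binding is reported as a within-array Z-score averaged across arrays of one protein sequence and across linkers.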
# Man(a1-6)Man = target: Man(a1-6)Man
# Outline: as §1
# Man(b1-4)GlcNAc = target: Man(b1-4)GlcNAc
# Outline: as §1
# Neu5Ac(a2-3)Gal = target: Neu5Ac(a2-3)Gal
# Outline: as §1
# [2] = target: Neu5Ac(a2-3)Gal(b1-3)GalNAc(b1-4)[Neu5Ac(a2-3)]Gal(b1-4)Glc
# Outline: as §1
# [3] = target: Neu5Ac(a2-3)Gal(b1-3)GlcNAc(b1-3)Gal(b1-4)GlcNAc
# Outline: as §1
# [4] = target: Neu5Ac(a2-3)Gal(b1-3)GlcNAc(b1-3)GalNAc
# Outline: as §1
# [5] = target: Neu5Ac(a2-3)Gal(b1-4)GlcNAc(b1-3)Gal(b1-4)[Fuc(a1-3)]GlcNAc
# Outline: as §1
# [6] = target: Neu5Ac(a2-3)Gal(b1-4)[Fuc(a1-3)]GlcNAc(b1-3)Gal(b1-4)[Fuc(a1-3)]GlcNAc(b1-3)Gal(b1-4)[Fuc(a1-3)]GlcNAc
# Outline: as §1
# Neu5Ac(a2-6)Gal = target: Neu5Ac(a2-6)Gal
# Outline: as §1
# [7] = target: Neu5Ac(a2-6)Gal(b1-4)GlcNAc(b1-3)GalNAc
# Outline: as §1
# Neu5Ac(a2-6)GalNAc = target: Neu5Ac(a2-6)GalNAc
# Outline: as §1
# [8] = target: Neu5Ac(a2-8)Neu5Ac(a2-3)Gal(b1-4)Glc
# Outline: as §1
binder,measurement,setting,value
B1,glycan array binding signal (z-score),[1],0.475
same,glycan array binding signal (z-score),Man(a1-6)Man,-0.228
same,glycan array binding signal (z-score),Man(b1-4)GlcNAc,-0.239
same,glycan array binding signal (z-score),Neu5Ac(a2-3)Gal,-0.238
same,glycan array binding signal (z-score),[2],-0.231
same,glycan array binding signal (z-score),[3],-0.235
same,glycan array binding signal (z-score),[4],-0.237
same,glycan array binding signal (z-score),[5],-0.238
same,glycan array binding signal (z-score),[6],1.04
same,glycan array binding signal (z-score),Neu5Ac(a2-6)Gal,-0.253
same,glycan array binding signal (z-score),[7],-0.235
same,glycan array binding signal (z-score),Neu5Ac(a2-6)GalNAc,-0.248
same,glycan array binding signal (z-score),[8],-0.252
